According to PubChem BioAssay (Tox21):
Records with an inconclusive call do not appear. Where a call stands in place of a potency, no number is given. Calls of active or inactive are those of the source. Calls follow the shape of the dose curve; as a rule, active = well fitted curve in the direction sought with a large enough effect in the repeat runs; inconclusive = weak or mixed curves; inactive = no such curve, though single readings can be large; an effect the other way counts as inactive or inconclusive.

Experiments:
[1] = molecular target: Cytochrome P450 2D6 (Homo sapiens) (UniProt P10635); assay: Cytochrome P450 Family 2 Subfamily D Member 6 (CYP2D6) small molecule antagonists: luciferase reporter qHTS assay (AID 1671196); conditions: P450-Glo CYP2D6 enzyme assay, luciferin luminescence, 1 h; series mostly up to 115 µM; also: nearly all actives have a fitted effect of over 50% in size; also: potency is read from the fitted curve at half-maximal effect
How it was run: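 Each well received CYP2D6 with its proluciferin substrate and chemical, sat 10 min, then got NADPH regeneration solution for 1 h at room temperature. Luminescence in RLU served as the activity measure.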

[2] = molecular target: Cytochrome P450 2C19 (Homo sapiens) (UniProt P33261); assay: Cytochrome P450 Family 2 Subfamily C Member 19 (CYP2C19) small molecule antagonists: luciferase reporter qHTS assay (AID 1671197); conditions: P450-Glo CYP2C19 enzyme, luciferin luminescence, 1 h; series mostly up to 115 µM; also: nearly all actives have a fitted effect of over 65% in size; also: potency is read from the fitted curve at half-maximal effect
How it was run: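 CYP2C19 P450-Glo, 1536-well qHTS. Cpd + enzyme/proluciferin substrate 10 min RT; + NADPH regen, 37C 1 h; stop with luciferin detection reagent, 20 min RT, luminescence (RLU). Pos ctrl ketoconazole.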

[3] = molecular target: Cytochrome P450 1A2 (Homo sapiens) (UniProt P05177); assay: Cytochrome P450 Family 1 Subfamily A Member 2 (CYP1A2) small molecule antagonists: luciferase reporter qHTS assay (AID 1671199); conditions: P450-Glo CYP1A2 enzyme, luciferin luminescence, 1 h; series mostly up to 115 µM; also: nearly all actives have a fitted effect of over 50% in size; also: potency is read from the fitted curve at half-maximal effect
How it was run: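 Enzymatic CYP1A2 assay, human, luminescent: 10 min compound–enzyme–substrate preincubation, 1 h NADPH-dependent turnover, 20 min detection step, room temperature throughout. Reduced light indicates lower CYP1A2 activity.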

[4] = molecular target: Cytochrome P450 3A4 (Homo sapiens) (UniProt P08684); assay: Cytochrome P450 Family 3 Subfamily A Member 4 (CYP3A4) small molecule antagonists: luciferase reporter qHTS assay (AID 1671201); conditions: P450-Glo CYP3A4 enzyme, luciferin luminescence, 1 h; series mostly up to 115 µM; also: nearly all actives have a fitted effect of over 50% in size; also: potency is read from the fitted curve at half-maximal effect
How it was run: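 Proluciferin-to-luciferin conversion by CYP3A4, NADPH-regenerated, 1 h RT; luminescence read as RLU. Ketoconazole as control.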

[5] = molecular target: Voltage-gated inwardly rectifying potassium channel KCNH2 (Homo sapiens) (UniProt Q12809); assay: Human Ether-a-go-go-Related Gene (hERG) channel small molecule antagonists: fluorescence cell-based qHTS assay (AID 1671200); conditions: hERG-U2OS cells, FluxOR thallium flux fluorescence; series mostly up to 76.8 µM;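 also: hERG-expressing U2OS cells given a thallium stimulus after FluxOR II dye loading; nearly all actives have a fitted effect of over 50% in size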
How it was run: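 Kinetic two-minute fluorescence traces, sampled at 1 s, were collected following thallium stimulus of U2OS cells (1000 per well) that had been cultured overnight at 37 C and loaded with FluxOR II.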

[6] = molecular target: Cytochrome P450 2C9 (Homo sapiens) (UniProt P11712); assay: Cytochrome P450 Family 2 Subfamily C Member 9 (CYP2C9) small molecule antagonists: luciferase reporter qHTS assay (AID 1671198); conditions: P450-Glo CYP2C9 enzyme assay, luciferin luminescence; series mostly up to 115 µM; also: nearly all actives have a fitted effect of over 50% in size
How it was run: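 Enzyme-substrate mix preincubated with compound 10 min at room temperature; reaction started with NADPH regeneration solution, 1 h 37C. Luminescent luciferin product read after 20 min detection reagent.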

Chain of Voltage-gated inwardly rectifying potassium channel KCNH2 (Homo sapiens) (Q12809 whole entry, looked up): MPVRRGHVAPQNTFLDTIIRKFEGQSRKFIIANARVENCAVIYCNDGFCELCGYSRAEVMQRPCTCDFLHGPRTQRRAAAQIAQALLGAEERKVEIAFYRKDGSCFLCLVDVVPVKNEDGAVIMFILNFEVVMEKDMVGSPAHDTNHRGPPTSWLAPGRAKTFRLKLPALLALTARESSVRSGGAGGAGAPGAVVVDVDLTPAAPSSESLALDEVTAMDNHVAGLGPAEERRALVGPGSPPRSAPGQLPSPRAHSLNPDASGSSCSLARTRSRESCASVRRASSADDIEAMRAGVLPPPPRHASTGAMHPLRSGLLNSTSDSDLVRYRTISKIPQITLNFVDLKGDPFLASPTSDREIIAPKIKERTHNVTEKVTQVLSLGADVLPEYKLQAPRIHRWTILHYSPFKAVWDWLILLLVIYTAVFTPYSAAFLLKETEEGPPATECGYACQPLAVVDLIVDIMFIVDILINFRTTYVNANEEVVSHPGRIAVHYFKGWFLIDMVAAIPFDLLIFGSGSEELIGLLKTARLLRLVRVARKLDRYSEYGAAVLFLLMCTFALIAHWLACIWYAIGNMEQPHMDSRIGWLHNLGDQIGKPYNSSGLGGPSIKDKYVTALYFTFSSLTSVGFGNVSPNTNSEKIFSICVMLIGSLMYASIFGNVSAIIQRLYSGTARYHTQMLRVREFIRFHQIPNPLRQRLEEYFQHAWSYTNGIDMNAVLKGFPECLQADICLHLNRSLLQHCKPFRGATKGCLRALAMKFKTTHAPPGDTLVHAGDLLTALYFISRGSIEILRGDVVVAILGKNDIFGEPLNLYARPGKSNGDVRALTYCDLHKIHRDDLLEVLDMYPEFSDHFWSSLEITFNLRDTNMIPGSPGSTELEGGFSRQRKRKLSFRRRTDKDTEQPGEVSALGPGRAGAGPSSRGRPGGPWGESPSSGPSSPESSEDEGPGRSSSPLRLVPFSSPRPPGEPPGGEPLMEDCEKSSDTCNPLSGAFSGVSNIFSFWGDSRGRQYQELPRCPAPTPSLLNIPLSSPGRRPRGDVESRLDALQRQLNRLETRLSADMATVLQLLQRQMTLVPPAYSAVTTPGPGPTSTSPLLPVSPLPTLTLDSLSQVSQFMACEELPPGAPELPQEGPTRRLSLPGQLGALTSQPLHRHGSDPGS
Chain of Cytochrome P450 2C9 (Homo sapiens) (P11712 whole entry, looked up): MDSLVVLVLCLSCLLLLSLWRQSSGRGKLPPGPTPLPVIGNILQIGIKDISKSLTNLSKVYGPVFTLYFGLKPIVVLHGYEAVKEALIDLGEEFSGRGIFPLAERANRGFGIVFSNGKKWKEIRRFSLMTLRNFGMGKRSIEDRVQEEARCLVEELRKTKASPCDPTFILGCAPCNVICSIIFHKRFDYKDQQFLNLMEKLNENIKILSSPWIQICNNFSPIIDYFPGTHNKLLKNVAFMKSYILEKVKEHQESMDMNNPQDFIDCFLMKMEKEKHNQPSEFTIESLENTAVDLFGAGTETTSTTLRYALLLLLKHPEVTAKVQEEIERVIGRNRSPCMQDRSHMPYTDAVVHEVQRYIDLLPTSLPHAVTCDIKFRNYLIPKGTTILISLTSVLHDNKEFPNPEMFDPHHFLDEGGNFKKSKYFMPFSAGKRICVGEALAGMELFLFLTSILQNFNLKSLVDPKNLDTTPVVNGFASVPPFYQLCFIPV
Chain of Cytochrome P450 2C19 (Homo sapiens) (P33261 whole entry, looked up): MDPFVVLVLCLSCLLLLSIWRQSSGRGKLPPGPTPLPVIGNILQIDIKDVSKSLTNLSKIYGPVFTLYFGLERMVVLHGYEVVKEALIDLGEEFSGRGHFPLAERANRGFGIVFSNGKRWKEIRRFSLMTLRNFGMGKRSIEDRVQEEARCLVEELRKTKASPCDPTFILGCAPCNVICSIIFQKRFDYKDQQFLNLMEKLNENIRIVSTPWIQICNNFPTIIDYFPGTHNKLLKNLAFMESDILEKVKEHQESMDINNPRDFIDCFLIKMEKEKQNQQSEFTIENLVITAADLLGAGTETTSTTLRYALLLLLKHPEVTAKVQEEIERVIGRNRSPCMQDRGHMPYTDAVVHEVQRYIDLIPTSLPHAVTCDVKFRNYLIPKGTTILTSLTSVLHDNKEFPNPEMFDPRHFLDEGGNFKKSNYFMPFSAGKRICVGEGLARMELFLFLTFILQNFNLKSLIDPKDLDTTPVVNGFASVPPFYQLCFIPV
Chain of Cytochrome P450 2D6 (Homo sapiens) (P10635 whole entry, looked up): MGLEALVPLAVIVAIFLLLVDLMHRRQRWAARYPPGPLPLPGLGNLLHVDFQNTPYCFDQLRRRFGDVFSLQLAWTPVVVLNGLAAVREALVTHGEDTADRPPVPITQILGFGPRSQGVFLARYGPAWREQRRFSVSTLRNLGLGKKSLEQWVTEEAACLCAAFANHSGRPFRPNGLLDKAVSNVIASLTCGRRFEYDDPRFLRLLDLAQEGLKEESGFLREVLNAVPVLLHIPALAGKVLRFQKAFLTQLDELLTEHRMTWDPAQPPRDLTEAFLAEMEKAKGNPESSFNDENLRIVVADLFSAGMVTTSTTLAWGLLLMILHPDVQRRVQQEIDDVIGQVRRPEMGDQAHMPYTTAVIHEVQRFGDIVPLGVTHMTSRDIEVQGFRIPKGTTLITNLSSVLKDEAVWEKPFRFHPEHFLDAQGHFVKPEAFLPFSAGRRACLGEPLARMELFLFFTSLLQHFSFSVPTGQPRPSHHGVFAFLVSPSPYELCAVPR
Chain of Cytochrome P450 1A2 (Homo sapiens) (P05177 whole entry, looked up): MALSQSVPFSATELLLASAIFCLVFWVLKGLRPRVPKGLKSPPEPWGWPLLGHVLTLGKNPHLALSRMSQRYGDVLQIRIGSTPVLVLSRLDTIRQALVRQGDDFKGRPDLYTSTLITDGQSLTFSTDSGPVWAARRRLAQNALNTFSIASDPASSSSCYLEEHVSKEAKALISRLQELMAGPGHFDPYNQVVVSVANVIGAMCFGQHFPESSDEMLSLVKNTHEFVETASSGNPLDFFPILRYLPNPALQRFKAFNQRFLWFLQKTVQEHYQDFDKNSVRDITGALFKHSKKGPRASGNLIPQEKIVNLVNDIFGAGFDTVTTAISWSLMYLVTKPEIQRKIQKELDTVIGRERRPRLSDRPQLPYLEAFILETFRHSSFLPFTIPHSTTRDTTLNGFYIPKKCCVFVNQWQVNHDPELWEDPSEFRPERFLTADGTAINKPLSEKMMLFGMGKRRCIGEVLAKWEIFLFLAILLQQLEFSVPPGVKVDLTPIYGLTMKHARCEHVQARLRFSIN
Chain of Cytochrome P450 3A4 (Homo sapiens) (P08684 whole entry, looked up): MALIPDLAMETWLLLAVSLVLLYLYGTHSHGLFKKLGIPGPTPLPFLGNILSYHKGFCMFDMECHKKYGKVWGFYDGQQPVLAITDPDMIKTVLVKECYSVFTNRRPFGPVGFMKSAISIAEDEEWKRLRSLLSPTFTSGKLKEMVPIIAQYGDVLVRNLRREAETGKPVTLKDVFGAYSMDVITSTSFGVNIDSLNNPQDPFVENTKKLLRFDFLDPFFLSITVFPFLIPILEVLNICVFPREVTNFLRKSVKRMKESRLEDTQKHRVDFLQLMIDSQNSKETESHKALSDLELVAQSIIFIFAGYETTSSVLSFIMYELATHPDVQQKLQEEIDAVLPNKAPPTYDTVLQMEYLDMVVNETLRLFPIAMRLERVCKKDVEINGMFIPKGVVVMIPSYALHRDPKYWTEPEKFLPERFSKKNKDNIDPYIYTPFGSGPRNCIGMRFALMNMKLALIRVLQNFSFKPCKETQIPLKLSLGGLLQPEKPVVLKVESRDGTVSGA

Row | SMILES | Potency [1] | Potency [2] | Potency [3] | Potency [4] | Potency [5] | Potency [6]
1 | N=C(N)N | inactive | inactive | inactive | inactive |  | 
2 | CC(C)(C)c1ccc(N)cc1 | inactive | inactive | inactive | 28.3 µM (active) | inactive | 
3 | CC(=O)OC1CCC(C(C)(C)C)CC1 (stereo not given) | inactive | inactive |  | inactive | inactive | inactive
4 | CCCCN(CCCC)CCCCCCN(CCCC)CCCC | 5.03 µM (active) | inactive | inactive | inactive | inactive | 
5 | CCCCN1C(=O)c2ccccc2C1=O | inactive | 20.7 µM (active) | 2.61 µM (active) |  | inactive | 
6 | COc1ccccc1N1CCN(CC(O)COc2cc(OC)c(OC)c(OC)c2)CC1 (stereo not given) | inactive | inactive |  | inactive | inactive | 
7 | CCC(C)SSC(C)CC (stereo not given) | 31.7 µM (active) | inactive |  | inactive |  | inactive
8 | Cc1ccc(OC(=O)CC(C)C)cc1 | inactive | inactive |  | inactive | inactive | inactive
9 | CCCCCC(=O)CC | inactive | inactive | inactive | inactive |  | 
10 | Cc1ccc(O)c([N+](=O)[O-])c1 | 71.8 µM (active) | inactive |  | inactive | inactive | inactive
11 | Cc1cc(N)no1 | 65.6 µM (active) | inactive |  | inactive |  | inactive
12 | Cc1ccc2ccccc2n1 | inactive | inactive |  | inactive | inactive | inactive
13 | O=C1c2ccccc2C(=O)N1CO | inactive | inactive |  | inactive |  | inactive
14 | CC(C)CC(O)Cc1ccccc1 (stereo not given) | inactive | 71 µM (active) |  |  | inactive | 
15 | COC(=O)c1c(C)cc(O)c(C)c1O | 31.7 µM (active) | 7.96 µM (active) | 0.252 µM (active) |  | inactive | 
